The list is not random: actives were taken first. Their share in the collection is about 3.7%.
Bead autofluor: flagged as autofluorescent in microsphere protease counterscreen; fluorescence intensity (no concentration beside the values); actives 3.1% (n = 360,000); compound autofluorescence counterscreen, microsphere flow cytometry; stronger effect = higher value; in the data active means fluorescence intensity above about 16000; inconclusive means no clear call, values can overlap the other calls
BoNT-F LC inh: blocks Botulinum neurotoxin F light chain protease; actives 0.22% (n = 360,000); inhibition, % at 10 µM; Multiplex microsphere protease cleavage assay, flow cytometry; in the data active means inhibition above about 35%, passing the limit was not always enough; inconclusive means no clear call, values can overlap the other calls; further: plate controls were buffer without enzyme for full effect and enzyme alone for no effect
MazF activator: MazEF (E. coli) toxin RNase activation | FAM/BHQ RNA-DNA oligo cleavage fluorescence, 5 h | activation, % at 20 µM | actives 0.32% (n = 350,000) | AID 504720; in the data active means activation above about 50%
Target sequence (P0AE70 whole entry, looked up): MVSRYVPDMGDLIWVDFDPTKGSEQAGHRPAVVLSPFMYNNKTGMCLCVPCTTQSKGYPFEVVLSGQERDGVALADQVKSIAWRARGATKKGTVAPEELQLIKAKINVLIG
Anthrax LF inh2: blocks Bacillus anthracis lethal factor protease; multiplex microsphere protease cleavage assay, LF; inhibition, % at 10 µM; actives 0.12% (n = 360,000); AID 588501; further: plate controls were buffer without enzyme for full effect and enzyme alone for no effect
BoNT A protease: inhibitors of Botulinum neurotoxin A light chain protease. actives 0.17% (n = 360,000). inhibition, % at 10 µM. multiplex microsphere protease substrate cleavage, flow cytometry; further: plate controls were buffer without enzyme for full effect and enzyme alone for no effect
Numbers without * were called inactive; i = inactive; ? = inconclusive; nt = not tested or not shown; ! = repeats disagree. Unless noted, no stated cut-off is given here; in the data, active means inhibition above about 30%; inconclusive means no clear call, values can overlap the other calls; inactive means below that.

SMILES | Bead autofluor | BoNT-F LC inh | MazF activator | Anthrax LF inh2 | BoNT A protease
CN(CCCn1cnc2c(OCc3ccccc3)ncnc21)Cc1ccco1 | 3590 | -7.6 | 0.5 | -3.5 | -0.2
COC(=O)c1cccc(S(=O)(=O)N2CCC(NC(=O)Nc3cccc(F)c3)CC2)c1 | 17460* | -7.5 | 1.0 | -2.5 | -2.5
Cc1ccccc1S(=O)(=O)NC(=O)C1(C)CCN1C(=O)C1(c2ccc(Cl)cc2)CCC1 (stereo unspecified) | 4349 | -6.8 | nt | -2.1 | -0.5
COCCN1C(=O)/C(=C/c2ccc(N3CCCC3)cc2C)SC1=S | 18023* | 27.8 | -22.1 | 57.6* | 100.0*
Cc1nn(Cc2ccc(F)cc2)c(C)c1NC(=O)c1cnn2c1NC(c1cccs1)CC2C(F)(F)F (stereo unspecified) | 22509* | 2.3 | -8.6 | -1.2 | 2.5
CCCCNC(=O)NNC(=O)c1ccco1 | 8417 | 14.5 | 3.9 | 1.4 | 2.1
COc1ccc(C2C(=O)N(C3CCCCC3)CC(=O)N2C2CCCC2)cc1 (stereo unspecified) | 10672 | -4.6 | -9.4 | -1.0 | -0.7
CCOC(=O)/C(C#N)=C/C=C1\C=Cc2ccccc2N1CC | 119384* | 178.5* | -25.3 | 45.8* | -0.1
CC(C)[C@H](NC(N)=O)C(=O)NCCc1ccc(Cl)cc1 | 3212 | 1.5 | -4.4 | -1.1 | -0.1
CC1=Nn2c(nnc2-c2ccco2)SC1 | 22078* | 3.1 | 1.7 | 0.1 | 2.0
Cc1ccc2nsnc2c1S(=O)(=O)N1CCOCC1 | 22875* | -3.2 | -1.9 | -4.4 | -2.4
CS(=O)(=O)N(CC(=O)NCC1CCCO1)Cc1ccc(Cl)cc1 (stereo unspecified) | 3793 | -32.7 | 4.1 | -1.6 | -0.1
Cc1ccc(CN2C(=O)CCC2C(=O)NCc2cccnc2)cc1 (stereo unspecified) | 21210* | 2.1 | -2.6 | -6.0 | 3.6
Cc1ccnc(N2CCC(C(=O)NCc3ccc4c(c3)OCO4)CC2)n1 | 20911* | 3.8 | -1.1 | 0.5 | ?
Cc1cccc(-n2c(-c3csc(C(C)C)c3)n[nH]c2=S)c1 | 20031* | 9.4 | -16.6 | -10.7 | 7.2
O=[N+]([O-])c1ccc(Cl)c(/C=N/NC(=S)Nc2ccccc2)c1 | 16957* | -4.3 | 15.9 | -3.8 | ?
Cc1ccc(NC(=O)CSc2nnnn2C2CCCC2)cc1S(=O)(=O)N1CCOCC1 | 5267 | 2.7 | 0.2 | -2.7 | 2.2
CNc1ccc(Br)cc(C(=O)/C=C/c2cc(OC)ccc2OC)c1=O | 17230* | 14.6 | -8.8 | 28.4 | 24.1
CCOC(=O)c1ccc(NC(=O)NC(C)C2CCCO2)cc1 (stereo unspecified) | 21999* | 3.7 | 0.8 | -0.8 | 2.6
O=C(NC(Cc1ccccc1)C(=O)N1CCC2(CC1)OCCO2)C1CCCCC1 (stereo unspecified) | 5807 | 7.7 | 4.0 | 2.7 | 0.6
Cc1cc(Br)cn2c(Cc3ccccc3)c(-c3ccc(C#N)cc3)nc12 | 8808 | 6.5 | nt | 11.8 | 10.7
CC(Nc1nc(N2CCCCC2)nc2ccccc12)c1ccccc1 (stereo unspecified) | 21408* | -4.7 | 12.9 | -4.8 | ?
Clc1ccc(OCCSCc2nc3ccccc3[nH]2)cc1 | 5083 | 11.0 | 1.0 | 0.1 | 0.7
NS(=O)(=O)c1ccc(N/N=C/c2ccccc2C(=O)O)c([N+](=O)[O-])c1 | 3365 | -0.8 | 6.5 | 0.9 | -1.3
COc1cc(NC(=O)N2CCc3nc(NCc4cccc(Oc5ccccc5)c4)ncc3C2)cc(OC)c1OC | 3077 | 0.1 | nt | -9.6 | -0.5
SMILES | Bead autofluor | BoNT-F LC inh | MazF activator | Anthrax LF inh2 | BoNT A protease
CC(C)[C@H](NC(=O)Nc1ccc2c(c1)OCCO2)C(=O)O | 20779* | 1.3 | -4.5 | -1.5 | -0.6
COc1cc(C(C)=O)ccc1Oc1ncnc2c1cnn2-c1ccc(C)c(C)c1 | 8836 | 3.3 | -5.8 | 1.7 | 0.6
C=CCn1c(CNC(=O)c2ccco2)nnc1SCC(=O)c1ccccc1 | 4760 | 0.3 | 5.0 | 2.1 | 0.5
COc1ccc(NC(=O)CN2C(=O)C(C)Oc3ccccc32)cc1 (stereo unspecified) | 23500* | 0.6 | 11.9 | -1.6 | -0.9
Cc1noc(C)c1CSc1ccc2ccccc2n1 | 20444* | -2.2 | -1.6 | -1.3 | -2.4
O=C(NCCCCCCNC(=O)OCCO)OCCO | 4578 | -5.8 | 3.2 | -1.9 | 0.3
Cc1ccc(O)c(C2=NCCNC(C(F)(F)C(F)F)=C2)c1 | 23315* | -1.0 | 4.5 | -1.2 | -0.2
CCCOc1ccc(-c2nnc(-c3ccco3)o2)cc1 | 21565* | 1.2 | -8.8 | 0.9 | 0.5
CC(C(N)=O)N1C(=O)c2cccc3cccc1c23 (stereo unspecified) | 23424* | -4.5 | -0.2 | -0.6 | 0.6
C=CC(=O)Nc1cccc(CN2C(=O)N(c3cc(OC)cc(OC)c3)Cc3cnc(NCCCCN(CC)CC)nc32)c1 | nt | nt | 11.9 | nt | nt
COc1ccc(C2CC(=O)N(CC(=O)NCC3CCCO3)c3ccccc3S2)cc1 (stereo unspecified) | 2020 | -2.0 | 3.4 | 1.2 | 0.1
CN(C)c1ccc(C(c2ccc(N(C)C)cc2)C(O)c2ccccc2)cc1 (stereo unspecified) | ? | -4.6 | -3.7 | -4.7 | 0.5
Cc1cc(N2CCN(c3cccc(C(F)(F)F)c3)CC2)n2ncnc2n1 | 4978 | -32.8 | 4.1 | -1.7 | -0.5
CCOC(=O)C1CCN(Cc2cnc(Oc3ccc(N)cc3)s2)CC1 | 21292* | 2.6 | 0.7 | -3.1 | 2.6
O=C(c1ccccc1Br)N1CCCC(c2nc(-c3cccs3)no2)C1 (stereo unspecified) | 4535 | -0.2 | 2.4 | 1.6 | 0.6
COc1ccc(-n2c(=S)[nH]c3cc(C(=O)NCc4ccco4)ccc3c2=O)cc1OC | 4604 | ? | 0.3 | 0.7 | 0.3
COc1ccc(CC(C)N2CCN(Cc3ccccc3)CC2)c(OC)c1 (stereo unspecified) | 18004* | 9.8 | 3.5 | -0.6 | 7.7
CCC(C)c1ccc(N2C(=O)NC(=O)/C(=C/c3cccn3CCOc3ccc(C)cc3)C2=O)cc1 (stereo unspecified) | 2054 | 0.8 | 123.8* | -2.9 | 0.1
CCOC(=O)N1CCN(C(=O)/C(=C/c2cccc3ccccc23)NC(=O)c2ccc(OC)cc2)CC1 | 24028* | -5.4 | 12.4 | -1.8 | -2.1
COc1ccc(CSCC(=O)N/N=C/c2ccc(OCC(=O)NCc3ccco3)cc2)cc1 | 2939 | -8.3 | 0.0 | -1.8 | -0.3
Cc1noc(C)c1CSc1nc2ccccc2s1 | 5154 | -7.7 | -4.2 | -1.3 | 0.7
Cc1ccccc1NC(=O)CSCCO | 22229* | 3.2 | 9.2 | -0.1 | 2.4
CC1CCN(S(=O)(=O)c2ccc3c(c2)CCN3C(=O)CCC(=O)O)CC1 | 21818* | 8.8 | 3.4 | -2.1 | 6.0
O=Cc1ccc(-c2ccccc2C(=O)O)o1 | 3091 | 15.7 | 12.8 | 2.7 | 4.0
NC(=O)c1ncn([C@@H]2O[C@H](CNCc3c(OCc4ccccc4F)ccc4ccccc34)[C@@H](O)[C@H]2O)n1 | 4088 | -3.9 | 1.1 | -5.8 | -0.3
CN(C1=NS(=O)(=O)N=C(N(C)c2ccccc2)O1)c1ccccc1 | 2863 | 2.4 | 5.4 | 4.0 | -0.1
O=C1c2ccccc2C(=O)N1CCc1nc(-c2ccncc2)no1 | 19470* | 2.0 | 3.4 | -8.3 | 2.3
